Assay results as given in PubChem BioAssay AID1159580 (chemical genetic matrix, 2015).
In all, about 5,500 compounds went through this assay and about 2,000 (36%) were called active. Inconclusive results (about 18%) are left out. Rule as the data show it: active = normalized growth mostly below about 0.91 (no sharp cut-off); inconclusive = no clear call, values can overlap the other calls; inactive = mostly above about 0.92. Some of the results follow.

Experiment: chemical genetic growth profiling, strain panel (AID 1159580);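 also: tested at 20 µM; growth read once vehicle control cultures reached saturation at 30 °C; 1 = growth at the plate median or of vehicle wells; lower values mean less growth of the strain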
Settings: S. cerevisiae deletion strains, growth OD

Measured: normalized growth

C=Cc1c(C)c2[n-]c1=Cc1[n-]c(c(CC)c1C)C=c1[n-]c3c(c1C)C(=O)C(C(=O)[O-])C=3c1[n-]c(c(C)c1CCC(=O)[O-])C=2.[Cu] (stereo not given)
active: locus YAL030W, strain snc1, stronger effect = lower value 1.09 [resistant] | locus YCR088W, strain abp1, stronger effect = lower value 1.11 [resistant] | locus YDL040C, strain nat1, stronger effect = lower value 1.08 [resistant] | locus YDR001C, strain nth1, stronger effect = lower value 1.1 [resistant] | locus YDR069C, strain doa4, stronger effect = lower value 1.12 [resistant] | locus YDR137W, strain rgp1, stronger effect = lower value 1.16 [resistant] | locus YDR195W, strain ref2 1.28 [resistant] | locus YDR297W, strain sur2, stronger effect = lower value 1.08 [resistant] | locus YDR334W, strain swr1, stronger effect = lower value 1.11 [resistant] | locus YEL061C, strain CIN8 (second series), stronger effect = lower value 1.09 [resistant] | locus YER016W, strain bim1, stronger effect = lower value 1.09 [resistant] | locus YER111C, strain swi4, stronger effect = lower value 1.09 [resistant] | locus YER155C, strain BEM2 (second series), stronger effect = lower value 1.17 [resistant] | locus YGL227W, strain vid30, stronger effect = lower value 1.1 [resistant] | locus YHR013C, strain ard1, stronger effect = lower value 1.18 [resistant] | locus YJL095W, strain BCK1 (second series), stronger effect = lower value 1.09 [resistant] | locus YJL115W, strain asf1, stronger effect = lower value 1.11 [resistant] | locus YJL129C, strain trk1, stronger effect = lower value 1.15 [resistant] | locus YJL154C, strain vps35, stronger effect = lower value 1.09 [resistant] | locus YJL187C, strain SWE1, stronger effect = lower value 1.08 [resistant] | locus YKR026C, strain gcn3, stronger effect = lower value 1.1 [resistant] | locus YKR091W, strain srl3, stronger effect = lower value 1.08 [resistant] | locus YLL026W, stronger effect = lower value 1.08 [resistant] | locus YLL041C, strain sdh2, stronger effect = lower value 1.08 [resistant] | locus YMR125W, strain sto1, stronger effect = lower value 1.13 [resistant] | locus YMR129W, stronger effect = lower value 1.08 [resistant] | locus YMR231W, strain pep5, stronger effect = lower value 1.08 [resistant] | locus YNL071W, strain lat1, stronger effect = lower value 1.09 [resistant] | locus YNR049C, strain mso1, stronger effect = lower value 1.09 [resistant] | locus YOR265W, strain rbl2, stronger effect = lower value 1.09 [resistant] | locus YPL106C, strain sse1, stronger effect = lower value 1.16 [resistant] | locus YPL240C, strain hsp82, stronger effect = lower value 1.09 [resistant]
inactive: locus YAL021C, strain ccr4, stronger effect = lower value 1.07 | locus YAL026C, strain drs2, stronger effect = lower value 1.02 | locus YBL061C, strain skt5, stronger effect = lower value 1.08 | locus YBR009C, strain hhf1, stronger effect = lower value 1.02 | locus YBR023C, strain chs3, stronger effect = lower value 1.07 | locus YBR171W, strain sec66, stronger effect = lower value 1.09 | locus YBR231C, strain swc5, stronger effect = lower value 1.08 | locus YBR279W, strain paf1, stronger effect = lower value 1.06 | locus YCL011C, strain gbp2, stronger effect = lower value 1.05 | locus YCL016C, strain dcc1, stronger effect = lower value 1.03 | locus YCL061C, strain MRC1, stronger effect = lower value 1.03 | locus YCL069W, strain vba3, stronger effect = lower value 1.07 | locus YDL005C, strain med2, stronger effect = lower value 1.08 | locus YDR159W, strain sac3, stronger effect = lower value 1.09 | locus YDR335W, strain msn5, stronger effect = lower value 1.02 | locus YDR392W, strain spt3, stronger effect = lower value 1.11 | locus YEL003W, strain gim4, stronger effect = lower value 1.03 | locus YEL037C, strain rad23, stronger effect = lower value 1.07 | locus YER015W, strain faa2, stronger effect = lower value 1.02 | locus YFR010W, strain ubp6, stronger effect = lower value 1.1 | locus YGL167C, strain pmr1, stronger effect = lower value 1.08 | locus YGL173C, strain kem1, stronger effect = lower value 1.02 | locus YGL240W, strain doc1, stronger effect = lower value 1.03 | locus YGL253W, strain hxk2, stronger effect = lower value 1.02 | locus YHR027C, strain rpn1, stronger effect = lower value 1.05 | locus YHR030C, strain SLT2, stronger effect = lower value 0.992 | locus YHR079C, strain IRE1, stronger effect = lower value 0.998 | locus YHR142W, strain chs7, stronger effect = lower value 1.08 | locus YJL092W, strain hpr5, stronger effect = lower value 1.07 | locus YJL095W, strain BCK1, stronger effect = lower value 0.957 | locus YJL164C, strain tpk1, stronger effect = lower value 1.05 | locus YJL166W, strain qcr8, stronger effect = lower value 1.01 | locus YJR066W, strain TOR1, stronger effect = lower value 0.957 | locus YKL160W, strain elf1, stronger effect = lower value 1.06 | locus YLL001W, strain dnm1, stronger effect = lower value 1.06 | locus YLR027C, strain aat2, stronger effect = lower value 1.07 | locus YLR113W, strain HOG1, stronger effect = lower value 0.999 | locus YLR221C, strain rsa3, stronger effect = lower value 1.01 | locus YLR258W, strain gsy2, stronger effect = lower value 1.07 | locus YLR262C, strain YPT6 (second series), stronger effect = lower value 1.09 | locus YLR320W, strain mms22, stronger effect = lower value 1.06 | locus YLR342W, strain FKS1, stronger effect = lower value 1.04 | locus YLR357W, strain rsc2, stronger effect = lower value 1.08 | locus YLR370C, strain arc18, stronger effect = lower value 1.04 | locus YLR384C, strain iki3, stronger effect = lower value 1.08 | locus YML120C, strain ndi1, stronger effect = lower value 1.03 | locus YMR058W, strain fet3, stronger effect = lower value 0.967 | locus YMR205C, strain PFK2, stronger effect = lower value 1.11 | locus YNL183C, strain NPR1, stronger effect = lower value 0.862 | locus YNL209W, strain ssb2, stronger effect = lower value 1.04 | locus YNL248C, strain rpa49, stronger effect = lower value 1.03 | locus YNL322C, strain KRE1 (second series), stronger effect = lower value 1.08 | locus YOR001W, strain rrp6, stronger effect = lower value 1.05 | locus YOR070C, strain gyp1, stronger effect = lower value 1.05 | locus YOR080W, strain dia2, stronger effect = lower value 1.06 | locus YOR083W, strain WHI5, stronger effect = lower value 0.992 | locus YOR106W, strain vam3, stronger effect = lower value 0.999 | locus YOR231W, strain MKK1, stronger effect = lower value 1.01 | locus YOR270C, strain vph1, stronger effect = lower value 1.15 | locus YOR290C, strain snf2, stronger effect = lower value 1.06 | locus YPL051W, strain arl3, stronger effect = lower value 1.07 | locus YPL078C, strain atp4, stronger effect = lower value 1.03 | locus YPL256C, strain CLN2, stronger effect = lower value 1.05
